# Source: PubChem BioAssay
# Target: Alpha-bungarotoxin (Bungarus multicinctus) (UniProt P60615)
# Assay: alpha-bungarotoxin binders on microarray, profiling panel, artefact control for SMM control protein annotation, biochemical, small-molecule microarray, Alexa647 label, 635/667 nm fluorescence (AID 1117)
# Conditions: alpha-BTX-A647 binding fluorescence, higher = more signal
# Alpha-bungarotoxin (Bungarus multicinctus), sequence (P60615 whole entry, looked up): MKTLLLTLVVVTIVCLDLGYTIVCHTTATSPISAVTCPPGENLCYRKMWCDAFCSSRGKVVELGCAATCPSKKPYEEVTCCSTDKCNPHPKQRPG
row,SMILES,composite z-score
1,[N-]=[N+]=Nc1ccccc1C[C@@]1(C(=O)N2CCOCC2)N=C(c2ccc(OCCCO)cc2)O[C@@H]1c1ccccc1,1.39
2,[N-]=[N+]=Nc1ccccc1C[C@]1(C(=O)O)COC(c2ccc(OCCCO)cc2)=N1,-0.215
3,COCCOC(=O)N1C(=O)[C@@]2(c3cc(C#CC4=CCCCC4)ccc31)[C@H](c1ccccc1OCCO)N1[C@H](c3ccccc3)[C@H](c3ccccc3)OC(=O)[C@H]1[C@@H]2C(=O)N1CCN(c2ncccn2)CC1,0.511
4,O=C1O[C@@H](c2ccccc2)[C@@H](c2ccccc2)N2[C@@H](c3ccc(OCCO)cc3)[C@]3(C(=O)Nc4ccc(C#CC5=CCCCC5)cc43)[C@@H](C(=O)NC[C@H](O)c3ccccc3)[C@H]12,0.608
5,[N-]=[N+]=Nc1ccccc1C[C@]1(C(=O)NCCN2CCOCC2)COC(c2ccc(OCCCO)cc2)=N1,0.536
6,O=C1OCCC=C[C@H]2OC34C=CCN(Cn5nnc6ccccc65)C(=O)[C@H]3N(CCCO)C(=O)[C@@H]4C12 (stereo not given in full),0.204
7,CC(C)[Si](C#C[Si](C(C)C)(C(C)C)C(C)C)(O[C@H](c1ccccc1)c1cn(Cc2ccccc2)nn1)C(C)C,0.717
8,CC(C)N1C(=O)C[C@@](C(=O)O)(c2ccc([N+](=O)[O-])cc2)[C@H]1c1ccc(CO)cc1,-0.315
9,C=CCC(OC(C)=O)[C@@H]1[C@@H](N(Cc2ccc(-c3ccccc3)cc2)C(=O)c2ccc(-c3ccccc3)cc2)c2cc(OCCCO)ccc2N1C(=O)c1ccc2ccccc2c1 (stereo not given in full),-0.116
10,COc1ccc([Si](C)(C)[C@@H]2[C@@H](CCO)O[C@]3(C(=O)N(Cc4ccccc4)c4ccc(N5CCOC5=O)cc43)[C@H]2C)cc1,1.09
